Results taken from PubChem BioAssay (Tox21).
Where “and” joins values, the source holds several entries; their conditions need not be identical. Equal values may be shown once. Records with an inconclusive call do not appear. Calls of active or inactive are those of the source. The call rests on the fitted dose curve.

Test: qHTS assay to identify small molecule antagonists of the sonic hedgehog signaling (Shh) pathway (AID 1259369); further: nearly all actives have a fitted effect of over 45% in size
Details: NIH/3T3 Gli1-Luc reporter, Shh antagonist, luminescence 24 h; series mostly up to 92.4 µM; activity change, negative = inhibition: at the top concentration
Description: U.S. Tox21 Program National Center for Advancing Translational Sciences [NCATS] NIH Chemical Genomics Center [NCGC] U.S. Environmental Protection Agency [EPA] National Institutes of Environmental Health Sciences [NIEHS] National Toxicology Program [NTP] U.S. Food and Drug Administration [FDA] Tox21 Assay Overview: The sonic hedgehog (Shh) pathway is essential for normal embryonic development. Dysregulation of the Shh pathway can cause severe developmental defects in organs. Therefore chemicals that interfere with the pathway are potential developmental toxicants. A cell line designated 3T3Gli1-Luc (DMB/OARSA/CFSAN/FDA, Laurel, MD), a NIH/3T3 derived clone containing stably integrated Gli1-Luc reporter is used to detect chemical interference of the Shh pathway, by changes in the expression of the firefly Luc gene under the control of the Gli1 transcriptional response element. This cell line was used to screen Tox21 libraries for identifying and prioritizing the potential developmental toxicants that interfere Shh pathway. Conditioned medium-stimulated mode was used to screen for chemicals inhibiting Shh signaling.
Tox21 Assay Protocol Summary: 3T3 Gli1-Luc cells were dispensed at 2,000 per well in 5uL of culture medium into white solid bottom 1536-well plates (Greiner Bio-One, Monroe, NC) using a Multidrop Combi (Thermo Scientific, Waltham, MA) dispenser. The assay plates were incubated at 37 C and 5% CO2 for 4hr, and then 23nL of compounds dissolved in DMSO and positive control were transferred using a Pintool station (Wako, San Diego, CA). The compound transfer was followed by the addition of 1ul conditioned medium or assay buffer using two separate tips of Flying Reagent Dispenser (FRD, Aurora Discovery, San Diego, CA). The assay plates were incubated at 37C and 5% CO2 for 24hr. For luciferase read, 4uL of Amplite Luciferase reporter gene assay reagent (AAT Bioquest, Inc. Sunnyvale, CA) was added to each well of the assay plates using FRD and incubated at room temperature for 30min. The luminescence signal was measured using a ViewLux plate reader (Perkin Elmer, Shelton, CT).
On the % scale 0 is the no-effect control and ±100 the full control effect; potency means the concentration at half of the fitted maximal effect.

Row | SMILES | Potency | activity change, negative = inhibition
1 | O=C1c2ccccc2C(=O)N1SC1CCCCC1 | 15.3 µM (active) | –
2 | CCCCCc1ccc(Cl)cc1 | – | -0.2% (inactive)
3 | C[C@H]1NCc2cc(-c3ccc4c(=O)c(C(=O)O)cn(C5CC5)c4c3OC(F)F)ccc21 | – | 4.27% [at 19 µM] (inactive)
4 | O=[N+]([O-])c1ccc(F)c(Cl)c1 | – | 22.3% (inactive)
5 | COc1cccc2c1C(=O)c1c(O)c3c(c(O)c1C2=O)C[C@@](O)(C(C)=O)C[C@@H]3O[C@H]1C[C@H](N)[C@H](O)[C@H](C)O1 | 0.0194 µM (active) | –
6 | CCC(CC)(CC(=O)Nc1cccc(/C=C/c2nc(C3CCC3)cs2)c1)C(=O)O | – | -9.97% [at 42.5 µM] (inactive)
7 | CC(C)(C)NSc1nc2ccccc2s1 | – | 0.637% (inactive)
8 | OC12N=C(c3ccccc3)SC1Cc1cc(Cl)ccc12 (stereo not given) | – | -34.6% (inactive)
9 | CC(C)(c1cc(Br)c(OCC(Br)CBr)c(Br)c1)c1cc(Br)c(OCC(Br)CBr)c(Br)c1 (stereo not given) | – | 5.53% [at 42.5 µM] (inactive)
10 | Nc1nc2c(ncn2COCCO)c(=O)[nH]1 | – | 18.9% [at 42.5 µM] (inactive)
11 | CC[N+](CC)(CC)CCOC(=O)C(C1CCCC1)C1CCCC1 | – | -26.7% [at 42.5 µM] (inactive)
12 | Nc1ccc(NCCO)c([N+](=O)[O-])c1 | – | 2.34% (inactive)
13 | CCOC(=O)c1ccc(C2CCC(NC[C@H](O)COc3ccc(O)c(NS(C)(=O)=O)c3)CC2)cc1 (stereo not given in full) | 10 µM (active) | –
14 | CCC(COC(=O)CCS)(COC(=O)CCS)COC(=O)CCS | – | 26.2% (inactive)
15 | COC(C)=O | – | -1.34% (inactive)
16 | O=S(=O)(O)c1ccc(Nc2nc(Nc3ccc(/C=C/c4ccc(Nc5nc(Nc6ccc(S(=O)(=O)O)cc6)nc(N(CCO)CCO)n5)cc4S(=O)(=O)O)c(S(=O)(=O)O)c3)nc(N(CCO)CCO)n2)cc1 | – | -8.21% [at 42.5 µM] (inactive)
17 | O=C1NC(=O)[C@@H]2CC=CC[C@H]12 | – | -11.6% (inactive)
18 | CCC(C)n1ncn(-c2ccc(N3CCN(c4ccc(OC[C@H]5CO[C@](Cn6cncn6)(c6ccc(Cl)cc6Cl)O5)cc4)CC3)cc2)c1=O (stereo not given in full) | 1.68 µM (active) | –
19 | CCCCCCCCCCCCCCCC[N+](C)(C)CC | 6.88 µM (active) and 15 nM (active) | –
20 | CC(=O)[C@H]1CC[C@H]2[C@@H]3CCC4=CC(=O)CC[C@]4(C)[C@H]3CC[C@]12C | 9.63 µM (active) and 6.11 µM (active) | –

Row | SMILES | Potency | activity change, negative = inhibition
21 | CCCCC(CC)COC(=O)CCCCC(=O)OCc1ccccc1 (stereo not given) | – | 11.7% (inactive)
22 | Cc1c(C)c2c(c(C)c1OC(=O)c1cccnc1)CC[C@@](C)(CCC[C@H](C)CCC[C@H](C)CCCC(C)C)O2 | – | 13.1% [at 42.5 µM] (inactive)
23 | CN1CCC[C@@H]1CCO[C@](C)(c1ccccc1)c1ccc(Cl)cc1 | 26.6 µM (active) | –
24 | Nc1nc(-c2ccccc2)cs1 | – | -25.8% (inactive)
25 | O=[N+]([O-])c1ccc(O)cc1C(F)(F)F | – | 0% (inactive)
26 | c1ccsc1 | – | 14.3% (inactive)
27 | C#C[C@]1(O)CC[C@H]2[C@@H]3[C@H](C)CC4=C(CCC(=O)C4)[C@H]3CC[C@@]21C | 29.8 µM (active) | –
28 | O=C(Nc1ccc2c(O)c(N=Nc3ccc(N=Nc4ccc(S(=O)(=O)O)cc4)cc3)c(S(=O)(=O)O)cc2c1)c1ccccc1 | – | -7.61% (inactive)
29 | COCCOc1cc2cc(C(=O)NC3CCN(C(C)C)CC3)n(CC(=O)Nc3ccc(Cl)cn3)c2cn1 | 15.2 µM (active) | –
30 | CC(C)(C)C1CCC(=O)CC1 | 30.6 µM (active) | –
31 | O=C(O)c1cc(O)c2ccccc2c1O | 1.72 µM (active) | –
32 | O=C(/C=C/c1ccccc1)OC/C=C/c1ccccc1 | – | 6.54% (inactive)
33 | CC/C=C\CCCCCO | – | 7.93% (inactive)
34 | C=Cc1ccccc1C=C | – | 7.58% [at 240 µM] (inactive)
35 | CC1(C)CCC[C@]2(C)[C@H]3CC(=O)O[C@]3(C)CC[C@@H]12 | 30.6 µM (active) | –
36 | CN(C)CCN1CCN(c2cccc(Cl)c2)C1=O | – | 14.9% [at 42.5 µM] (inactive)
37 | Cc1nc2n(c(=O)c1CCN1CCC(c3noc4cc(F)ccc34)CC1)CCCC2 | – | 4.32% [at 42.5 µM] (inactive)
38 | CCc1ccc(Br)cc1 | – | 29.5% (inactive)
39 | CCCCC(CC)CN1CN(CC(CC)CCCC)CC(C)(N)C1 (stereo not given) | – | -14% [at 42.5 µM] (inactive)
40 | O=C(O)CCN(C1(C(=O)NO)CCCC1)S(=O)(=O)c1ccc(Oc2ccc(F)cc2)cc1 | – | 27.6% (inactive)
